From ChEMBL document CHEMBL4303122, “Identification of potential treatments for COVID-19 through artificial intelligence-enabled phenomic analysis of human cells infected with SARS-CoV-2” (2020) come the findings set out here.

SMILES strings stand for the structures. The full ranking holds about 1,600 compounds; the median of “Hit score” is about 0.13, and the highest 2% start at about 0.46. This excerpt belongs to a sample that is enriched for the highest values. *1 amine or outer side, *2 acyl side, *3 side chain or, on linkers, in order; H or OH if unused. Where a SMILES comes first, the peptide text is derived from it. Bridges are numbered along the chain shown (N, C = ends). [ ]: non-standard residue; d: D form. The star is where a group is joined. pTerphenylCO(4''-OnC5H11) = CCCCCOc1ccc(-c2ccc(-c3ccc(C(=O)*)cc3)cc2)cc1; Orn(4R-OH,5R-OH) = O=C([C@H](C[C@@H](O)[C@@H](O)N[*:3])N[*:1])[*:2]; hTyr(3S-OH,4S-OH) = N[C@H](C(=O)O)[C@H](O)[C@@H](O)c1ccc(O)cc1; Pro(3S-OH,4S-Me) = C[C@H]1CN[C@H](C(=O)O)[C@H]1O; Hyp = O=C(O)[C@@H]1C[C@@H](O)CN1

The assay concerns SARS-CoV-2. The experiment in a line: Antiviral activity against SARS-CoV-2 (USA-WA1/2020 strain) measured by imaging in HRCE cells at MOI 0.4 after 96 hrs (reported as hit score from 0-1 for on-disease vs off-disease activity: scores >0.6 considered hits). It counts as functional, Homo sapiens.
The compound `CC(C)(C)NC[C@H](O)COc1nsnc1N1CCOCC1` [TIMOLOL] had a Hit score of 0.174.

On to `Clc1ccc(C(OCCN2CCCCC2)c2ccccc2)cc1` (stereo not drawn) [CLOPERASTINE], for which the Hit score is 0.5618.

Take `CNC(=O)c1cccc(NC(=O)N2CCC(Oc3ccccc3Cl)CC2)c1`: the Hit score is 0.1005.

`C=C1[C@H](CO)[C@@H](O)C[C@@H]1n1cnc2c(=O)[nH]c(N)nc21.O`: the Hit score was found to be 0.1346. Regarding `CC(C)COc1ccc(CNC(=O)N(Cc2ccc(F)cc2)C2CCN(C)CC2)cc1` [PIMAVANSERIN], the Hit score came out at -0.09171. `C/C=C/C[C@@H](C)[C@@H](O)[C@H]1C(=O)N[C@@H](CC)C(=O)N(C)CC(=O)N(C)[C@@H](CC(C)C)C(=O)N[C@@H](C(C)C)C(=O)N(C)[C@@H](CC(C)C)C(=O)N[C@@H](C)C(=O)N[C@H](C)C(=O)N(C)[C@@H](CC(C)C)C(=O)N(C)[C@@H](CC(C)C)C(=O)N(C)[C@@H](C(C)C)C(=O)N1C` [CYCLOSPORINE] had a Hit score of 0.07198.

In turn, `C=CCN1CC[C@]23c4c5ccc(O)c4O[C@H]2[C@@H](OCCOCCOCCOCCOCCOCCOCCOC)CC[C@@]3(O)[C@H]1C5` [NALOXEGOL] had a Hit score of 0.106. As for `CC[C@]1(O)C[C@H]2CN(CCc3c([nH]c4ccccc34)[C@@](C(=O)OC)(c3cc4c(cc3OC)N(C=O)[C@H]3[C@@](O)(C(=O)OC)[C@H](OC(C)=O)[C@]5(CC)C=CCN6CC[C@]43[C@@H]65)C2)C1` [VINCRISTINE], the figure is 0.4904; as for `COc1cc(N2CCC(N3CCN(C)CC3)CC2)ccc1Nc1ncc(Cl)c(Nc2ccccc2P(C)(C)=O)n1` [BRIGATINIB], 0.1463. For the compound `CN(C)C(=O)Oc1cc(OC(=O)N(C)C)cc(C(O)CNC(C)(C)C)c1` (stereo not drawn) [BAMBUTEROL], the Hit score stood at 0.1323. The compound `CCC(C)(C)C(=O)O[C@H]1C[C@@H](C)C=C2C=C[C@H](C)[C@H](CC[C@@H]3C[C@@H](O)CC(=O)O3)[C@H]21` [SIMVASTATIN] had a Hit score of 0.1206.

`COc1ccc(CN2CCN(C(c3ccc(F)cc3)c3ccc(F)cc3)CC2)c(OC)c1OC` [LOMERIZINE] displayed a Hit score of -0.04979. As for `Sc1ncnc2nc[nH]c12` [MERCAPTOPURINE ANHYDROUS], the figure is 0.2212; as for `CC(=O)O[C@H]1C[C@@H]2CC[C@@H]3[C@H](CC[C@@]4(C)[C@H]3C[C@H]([N+]3(C)CCCCC3)[C@@H]4OC(C)=O)[C@@]2(C)C[C@@H]1[N+]1(C)CCCCC1` [PANCURONIUM], 0.09762; as for `C=CCOc1ccccc1OCC(O)CNC(C)C` (stereo not drawn) [OXPRENOLOL], 0.08363. The value for `C[C@H](O)[C@H](O)[C@H]1CNc2nc(N)[nH]c(=O)c2N1` [SAPROPTERIN] was 0.04545; that for `Cc1ccc(NC(=O)c2ccc(CN3CCN(C)CC3)cc2)cc1Nc1nccc(-c2cccnc2)n1` [IMATINIB] was 0.06765; that for `C[C@@H]1CCO[C@H]2Cn3cc(C(=O)NCc4ccc(F)cc4F)c(=O)c(O)c3C(=O)N12` [DOLUTEGRAVIR] was -0.02185. `CCCCCOc1ccc(-c2ccc(-c3ccc(C(=O)N[C@H]4C[C@@H](O)[C@@H](O)NC(=O)[C@@H]5[C@@H](O)[C@@H](C)CN5C(=O)[C@H]([C@@H](C)O)NC(=O)[C@H]([C@H](O)[C@@H](O)c5ccc(O)cc5)NC(=O)[C@@H]5C[C@@H](O)CN5C(=O)[C@H]([C@@H](C)O)NC4=O)cc3)cc2)cc1` [ANIDULAFUNGIN] ({pTerphenylCO(4''-OnC5H11)}-[Orn(4R-OH,5R-OH)]T[Hyp][hTyr(3S-OH,4S-OH)]T[Pro(3S-OH,4S-Me)]; lactam 1-C) came in with a Hit score of 0.1907. For the compound `CO[C@H]1C[C@@H]2CC[C@@H](C)[C@@](O)(O2)C(=O)C(=O)N2CCCC[C@H]2C(=O)O[C@H]([C@H](C)C[C@@H]2CC[C@@H](OC(=O)C(C)(CO)CO)[C@H](OC)C2)CC(=O)[C@H](C)/C=C(\C)[C@@H](O)[C@@H](OC)C(=O)[C@H](C)C[C@H](C)/C=C/C=C/C=C/1C` [TEMSIROLIMUS], the Hit score is listed as 0.4599. As for `CO[C@H]1C[C@@H]2CC[C@@H](C)[C@@](O)(O2)C(=O)C(=O)N2CCCC[C@H]2C(=O)O[C@H]([C@H](C)C[C@@H]2CC[C@@H](OCCO)[C@H](OC)C2)CC(=O)[C@H](C)/C=C(\C)[C@@H](O)[C@@H](OC)C(=O)[C@H](C)C[C@H](C)/C=C/C=C/C=C/1C` [EVEROLIMUS], the figure is 0.4984; as for `CO[C@H]1C[C@@H]2CC[C@@H](C)[C@@](O)(O2)C(=O)C(=O)N2CCCC[C@H]2C(=O)O[C@H]([C@H](C)C[C@@H]2CC[C@@H](O)[C@H](OC)C2)CC(=O)[C@H](C)/C=C(\C)[C@@H](O)[C@@H](OC)C(=O)[C@H](C)C[C@H](C)/C=C/C=C/C=C/1C` [SIROLIMUS], 0.6828; as for `CCCCCCC(=O)O[C@H]1CC[C@H]2[C@@H]3CCC4=CC(=O)CC[C@]4(C)[C@H]3CC[C@]12C` [TESTOSTERONE ENANTHATE], 0.1237. As to `C[C@H]1C[C@@H]2[C@H]([C@@H](O)C[C@@]3(C)[C@H]2CC[C@]3(O)C(=O)CO)[C@@]2(C)C=CC(=O)C=C12` [METHYLPREDNISOLONE], the Hit score stood at 0.1629. The value for `C[C@H](/C=C/[C@H](C)C(C)(C)O)[C@H]1CC[C@H]2/C(=C/C=C3C[C@@H](O)C[C@H](O)C3)CCC[C@]12C` [PARICALCITOL] was 0.5764.

`C[C@H]1c2cccc(O)c2C(=O)C2=C(O)[C@]3(O)C(=O)C(C(N)=O)=C(O)[C@@H](N(C)C)[C@@H]3[C@@H](O)[C@@H]21.O` [DOXYCYCLINE] had a Hit score of -0.02175. As for `CCCOC(C(=O)OC1CCN(C)CC1)(c1ccccc1)c1ccccc1.Cl`, the figure is 0.3138; as for `CC/C=C\C/C=C\C/C=C\C/C=C\C/C=C\CCCC(=O)O` [ICOSAPENT], 0.1484; as for `CC(C)OC(=O)[C@H](C)N[P@@](=O)(OC[C@H]1O[C@@H](n2ccc(=O)[nH]c2=O)[C@](C)(F)[C@@H]1O)Oc1ccccc1`, 0.2594. The value for `CN1[C@@H]2CC[C@H]1C[C@@H](OC(=O)[C@H](CO)c1ccccc1)C2` [HYOSCYAMINE] was 0.0469; that for `CC[C@]12CCCN3CCc4c(n(c5ccccc45)C(=O)C1)[C@@H]32` [VINBURNINE] was 0.1621. As for `O=C1NC(c2ccccc2)(c2ccccc2)C(=O)N1COP(=O)(O)O` [FOSPHENYTOIN], the figure is -0.01075; as for `CC1=C(C)C(=O)C(CCCCCCCCCC[P+](c2ccccc2)(c2ccccc2)c2ccccc2)=CC1=O`, 0.06177.

`O=C(CNc1cccc(Cl)c1)NC1CCCN(c2ncnc3[nH]ccc23)C1` (stereo not drawn) gave a Hit score of 0.1071.

On to `CO[C@@]1(NC(=O)CSC[C@@H](N)C(=O)O)C(=O)N2C(C(=O)O)=C(CSc3nnnn3C)CS[C@@H]21` [CEFMINOX], for which the Hit score is given as 0.1316. `CCCCCCCCCCCC(=O)OCC(O)CO` (stereo not drawn) [GLYCEROL MONOLAURATE] came in with a Hit score of 0.1728. As for `C#C[C@]1(O)CC[C@H]2[C@@H]3CCC4=Cc5oncc5C[C@]4(C)[C@H]3CC[C@@]21C` [DANAZOL], the figure is 0.2899; as for `COc1cc(C)c2c(Oc3cccc(C(F)(F)F)c3)c(OC)cc(NC(C)CCCN)c2n1.O=C(O)CCC(=O)O` (stereo not drawn) [TAFENOQUINE SUCCINATE], 0.101. As for `Cc1c(O)cccc1C(=O)N[C@@H](CSc1ccccc1)[C@H](O)CN1C[C@H]2CCCC[C@H]2C[C@H]1C(=O)NC(C)(C)C`, the figure is 0.1621.

As to `COC(=O)c1ccc2c(c1)NC(=O)/C2=C(\Nc1ccc(N(C)C(=O)CN2CCN(C)CC2)cc1)c1ccccc1` [NINTEDANIB], the Hit score worked out at 0.1859. The value for `CCCCc1cc2ccccc2c(OCCN(C)C)n1` [DIMETHISOQUIN] was 0.1395; that for `Cc1cccc(C)c1NC(=O)CN1CCN(CCCC(c2ccc(F)cc2)c2ccc(F)cc2)CC1` [LIDOFLAZINE] was 0.2006; that for `OC[C@H]1O[C@@](CO)(O[C@H]2O[C@H](CO)[C@@H](O)[C@H](O)[C@H]2O)[C@@H](O)[C@@H]1O` [SUCROSE] was 0.09545. The value for `CC(C)Cc1ccc(C(C)C(=O)OCc2ccccn2)cc1` (stereo not drawn) [IBUPROFEN PICONOL] was 0.1126; that for `COc1ccc(C(=O)N2CCN(c3ccc4c(c3)CCC(=O)N4)CC2)cc1OC` [VESNARINONE] was 0.09463; that for `COC(=O)N[C@H](C(=O)N1CCC[C@H]1c1nc(-c2ccc3c(c2)O[C@@H](c2ccccc2)n2c-3cc3cc(-c4c[nH]c([C@@H]5CCCN5C(=O)[C@@H](NC(=O)OC)C(C)C)n4)ccc32)c[nH]1)C(C)C` [ELBASVIR] was -0.03781.

`O=C(Nc1cc(Cl)cc(Cl)c1O)c1c(O)c(Cl)cc(Cl)c1Cl` [OXYCLOZANIDE]: the Hit score was 0.1882. As for `CCc1cc(/C(C)=N/OCc2ccc(C3CCCCC3)c(C(F)(F)F)c2)ccc1CN1CC(C(=O)O)C1` [SIPONIMOD], the figure is -0.1293. The value for `COc1cc([C@@H]2c3cc4c(cc3[C@@H](O[C@@H]3O[C@@H]5CO[C@@H](C)O[C@H]5[C@H](O)[C@H]3O)[C@H]3COC(=O)[C@H]23)OCO4)cc(OC)c1OP(=O)(O)O` [ETOPOSIDE PHOSPHATE] was 0.05858; that for `C[C@@H]1C[C@H]2[C@@H]3CCC4=CC(=O)C=C[C@]4(C)[C@@]3(F)[C@@H](O)C[C@]2(C)[C@@]1(O)C(=O)COP(=O)([O-])[O-].[Na+].[Na+]` [DEXAMETHASONE SODIUM PHOSPHATE] was 0.2627. As for `CCCC[C@H](NC(=O)[C@@H]1[C@@H]2[C@H](CN1C(=O)[C@@H](NC(=O)NC1(CS(=O)(=O)C(C)(C)C)CCCCC1)C(C)(C)C)C2(C)C)C(=O)C(=O)NC1CC1`, the figure is 0.1004; as for `C=CC(=O)Nc1cccc(Oc2nc(Nc3ccc(N4CCN(C)CC4)cc3)nc3ccsc23)c1` [OLMUTINIB], 0.2407; as for `C=CCc1ccccc1OCC(O)CNC(C)C` (stereo not drawn) [ALPRENOLOL], 0.3773.
